Assay results published in PubChem BioAssay (NCI).
Several values for one entry are separate records, joined by “and”; a condition that tells them apart may be missing. Equal values may be shown once. Compounds without any hit were thinned out: in the full panel of roughly 79,000, 15% have a hit. Activity calls are given as the source filed them. No stated cut-off is given here; in the data, active means growth inhibition above about 70%; inactive means the rest.

Columns and labels:
[1] = NCI Yeast Anticancer Drug Screen. Data for the rad52 strain (AID 147);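 further: 0% = growth of vehicle-treated control cultures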; details: S. cerevisiae rad52 mutant growth inhibition, hits give high values
In short: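 Here a repair-compromised yeast strain receives each compound; its growth is then quantified and normalised to vehicle-only controls.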

[2] = NCI Yeast Anticancer Drug Screen. Data for the wt1 strain (AID 149);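 further: 0% = growth of vehicle-treated wt1 cultures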; details: S. cerevisiae wt1 strain (SPY 50644) growth inhibition, hits give high values
In short: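 Compounds are added to wt1 yeast cultures. Growth is then measured. Inhibition is expressed relative to vehicle-treated controls.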

[3] = NCI Yeast Anticancer Drug Screen. Data for the rad50EPP+ strain (AID 151);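 further: 0% = growth of vehicle-treated control cultures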; details: S. cerevisiae rad50 mutant strain, hits give high values
In short: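 Read-out is yeast growth inhibition relative to vehicle; cells used were the rad50EPP+ strain.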

[4] = NCI Yeast Anticancer Drug Screen. Data for the mgt1 strain (AID 153); details: S. cerevisiae mgt1 mutant growth inhibition, hits give high values
In short: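 Measured: inhibition of mgt1 yeast growth by compound, normalized to vehicle-treated cultures.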

[5] = NCI Yeast Anticancer Drug Screen. Data for the rad50 strain (AID 155);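 further: 0% = growth of vehicle-only cultures of the same strain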; details: S. cerevisiae rad50 strain growth inhibition, hits give high values
In short: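 Inhibition values express reduced yeast growth in compound-treated cultures relative to vehicle-treated controls.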

[6] = NCI Yeast Anticancer Drug Screen. Data for the mec2-1 strain (AID 157); details: S. cerevisiae mec2-1 strain, hits give high values
In short: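 Using mec2-1 yeast: add compound, measure growth, express inhibition versus vehicle-treated cultures.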

[7] = NCI Yeast Anticancer Drug Screen. Data for the rad14 strain (AID 159);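 further: 0% = growth of vehicle-treated control cultures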; details: S. cerevisiae rad14 strain growth inhibition, hits give high values
In short: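 A mutant yeast strain defective in DNA damage repair is treated with compound; inhibition of its growth is scored against untreated, vehicle-exposed cultures.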

[8] = NCI Yeast Anticancer Drug Screen. Data for the sgs1 mgt1 strain (AID 161);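 further: 0% = growth of cultures given vehicle only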; details: S. cerevisiae sgs1 mgt1 strain, hits give high values
In short: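 Yeast cells carrying a defined DNA-repair defect were exposed to test compounds. Growth inhibition was measured relative to vehicle-treated controls.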

[9] = NCI Yeast Anticancer Drug Screen. Data for the CLN2oe strain (AID 163);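 further: 0% = growth of vehicle-only control cultures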; details: S. cerevisiae CLN2oe strain, hits give high values
In short: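 Whole-cell yeast growth assay. A strain engineered for altered cell-cycle control received compound, and inhibition relative to vehicle-treated cultures was recorded.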

[10] = NCI Yeast Anticancer Drug Screen. Data for the cln2 rad14 strain (AID 165);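 further: 0% = growth equal to vehicle treated cultures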; details: S. cerevisiae cln2 rad14 strain, hits give high values
In short: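 Yeast strain cln2 rad14, bearing defects in cell cycle control and DNA repair, serves as the test system; values reflect growth inhibition compared with vehicle.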

[11] = NCI Yeast Anticancer Drug Screen. Data for the bub3 strain (AID 167); details: S. cerevisiae bub3 mutant strain, hits give high values
In short: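 Steps: expose the mutant yeast strain to compound; grow alongside vehicle-treated cultures; measure growth; express inhibition against the vehicle cultures.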

[12] = NCI Yeast Anticancer Drug Screen. Data for the mlh1 strain (AID 171);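 further: 0% = growth of vehicle-treated control cultures of the same strain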; details: S. cerevisiae mlh1 strain growth inhibition, hits give high values
In short: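 A yeast strain with a defined genetic lesion serves as the test organism. Cultures receive compound or vehicle, and growth is measured.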

[13] = NCI Yeast Anticancer Drug Screen. Data for the sgs1 strain (AID 173);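 further: 0% = growth of vehicle-only control cultures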; details: S. cerevisiae sgs1 mutant, hits give high values
In short: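 A genetically defined yeast mutant is incubated with the test compound, and its growth is compared to that of the same strain given vehicle.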

[14] = NCI Yeast Anticancer Drug Screen. Data for the mlh1 rad18 strain (AID 175); details: S. cerevisiae mlh1 rad18 strain growth inhibition, hits give high values
In short: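 Steps: expose repair-defective yeast to compound; measure growth; express inhibition against vehicle-treated controls.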

[15] = NCI Yeast Anticancer Drug Screen. Data for the rad18 strain (AID 177); details: S. cerevisiae rad18 mutant growth inhibition, hits give high values
In short: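 Measured value is growth inhibition of a yeast strain bearing a DNA repair alteration, referenced to vehicle-treated cells.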

[16] = NCI Yeast Anticancer Drug Screen. Data for the wt2 strain (AID 169);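 further: 0% = growth of vehicle-treated yeast cultures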; details: S. cerevisiae wt2 strain growth inhibition, hits give high values
In short: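 Treated yeast vs. vehicle-treated yeast: growth inhibition determined.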

[17] = at 5.0 µM (retest, dose inferred, filed as 0.5)
[18] = at 50.0 µM (retest, dose inferred, filed as 5.0)

Measured: growth inhibition

N#CC(C#N)=Cc1ccc(C#N)cc1
active: [5]; [18] 90% | [14]; [18] 76%
inactive: [1]; at 1.2 µM 0% | [1]; at 3.7 µM -4% | [1]; at 11.0 µM -1% | [1]; at 33.0 µM 0% | [1]; at 100.0 µM 11% | [2]; at 1.2 µM -2% | [2]; at 3.7 µM -2% | [2]; at 11.0 µM -3% | [2]; at 33.0 µM -2% | [2]; at 100.0 µM 3% | [3]; at 1.2 µM -2% | [3]; at 3.7 µM -2% | [3]; at 11.0 µM 0% | [3]; at 33.0 µM 0% | [3]; at 100.0 µM 0% | [4]; at 1.2 µM -2% | [4]; at 3.7 µM -2% | [4]; at 11.0 µM 0% | [4]; at 33.0 µM -3% | [4]; at 100.0 µM 1% | [5]; at 1.2 µM 1% | [5]; at 3.7 µM -4% | [5]; [17] -109% | [5]; at 11.0 µM 2% | [5]; at 33.0 µM 10% | [5]; at 50.0 µM -6.65% and 24.1% | [5]; at 100.0 µM 9% | [6]; at 1.2 µM 3% | [6]; at 3.7 µM 0% | [6]; [17] -47% | [6]; at 11.0 µM 6% | [6]; at 33.0 µM 3% | [6]; [18] 15% | [6]; at 50.0 µM -8.25% and 5.55% | [6]; at 100.0 µM 7% | [7]; at 1.2 µM 1% | [7]; at 3.7 µM 1% | [7]; at 11.0 µM 2% | [7]; at 33.0 µM 6% | [7]; at 100.0 µM 16% | [8]; [17] -56% | [8]; [18] 62% | [8]; at 50.0 µM -16.8% and -0.4% | [9]; at 1.2 µM -4% | [9]; at 3.7 µM -2% | [9]; at 11.0 µM 1% | [9]; at 33.0 µM 0% | [9]; at 100.0 µM 11% | [10]; [17] -60% | [10]; [18] -7% | [10]; at 50.0 µM 50.4% and 4.05% | [11]; at 1.2 µM -4% | [11]; at 3.7 µM -8% | [11]; [17] -65% | [11]; at 11.0 µM -7% | [11]; at 33.0 µM -7% | [11]; [18] 51% | [11]; at 50.0 µM -0.75% and 31.1% | [11]; at 100.0 µM 7% | [12]; at 1.2 µM 8% | [12]; at 3.7 µM -4% | [12]; at 11.0 µM -1% | [12]; at 33.0 µM 1% | [12]; at 100.0 µM 2% | [13]; at 1.2 µM -1% | [13]; at 3.7 µM -2% | [13]; at 11.0 µM -2% | [13]; at 33.0 µM -2% | [13]; at 100.0 µM 14% | [14]; [17] -109% | [14]; at 50.0 µM -24.6% and 16.7% | [15]; at 1.2 µM -1% | [15]; at 3.7 µM -1% | [15]; at 11.0 µM -1% | [15]; at 33.0 µM 0% | [15]; at 100.0 µM 9%

C[C@]12CCC(=O)C=C1CC[C@@H]1C2CC[C@@]2(C)C1CC[C@@H]2OC(=O)C12OC1CCC2=O (stereo partly specified)
inactive: [1]; at 1.2 µM 0% | [1]; at 3.7 µM 23% | [1]; at 11.0 µM 37% | [2]; at 1.2 µM -2% | [2]; at 3.7 µM -9% | [2]; at 11.0 µM 8% | [2]; at 33.0 µM 66% | [3]; at 1.2 µM 9% | [3]; at 3.7 µM 25% | [3]; at 11.0 µM 69% | [4]; at 1.2 µM -8% | [4]; at 3.7 µM -11% | [4]; at 11.0 µM 27% | [5]; at 1.2 µM -15% | [5]; at 3.7 µM -4% | [5]; [17] -16% | [5]; at 11.0 µM 29% | [6]; at 1.2 µM 5% | [6]; at 3.7 µM 14% | [6]; [17] 6% | [6]; at 11.0 µM 33% | [7]; at 1.2 µM -9% | [7]; at 3.7 µM -11% | [7]; at 11.0 µM 5% | [8]; [17] 8% | [9]; at 1.2 µM 10% | [9]; at 3.7 µM 12% | [9]; at 11.0 µM 14% | [9]; at 33.0 µM 39% | [10]; [17] 39% | [10]; [18] 67% | [10]; at 50.0 µM 65.1% | [11]; at 1.2 µM 1% | [11]; at 3.7 µM 23% | [11]; [17] 27% | [11]; at 11.0 µM 45% | [16]; at 1.2 µM -3% | [16]; at 3.7 µM 9% | [16]; at 11.0 µM 36% | [12]; at 1.2 µM 19% | [12]; at 3.7 µM 17% | [12]; at 11.0 µM 51% | [13]; at 1.2 µM 18% | [13]; at 3.7 µM 24% | [13]; at 11.0 µM 57% | [14]; [17] -21% | [15]; at 1.2 µM 9% | [15]; at 3.7 µM 14% | [15]; at 11.0 µM 39%
active: [1]; at 33.0 µM 83% | [1]; at 100.0 µM 96% | [2]; at 100.0 µM 96% | [3]; at 33.0 µM 94% | [3]; at 100.0 µM 97% | [4]; at 33.0 µM 92% | [4]; at 100.0 µM 97% | [5]; at 33.0 µM 79% | [5]; [18] 87% | [5]; at 50.0 µM 86.2% | [5]; at 100.0 µM 95% | [6]; at 33.0 µM 90% | [6]; [18] 86% | [6]; at 50.0 µM 88.8% | [6]; at 100.0 µM 97% | [7]; at 33.0 µM 75% | [7]; at 100.0 µM 96% | [8]; [18] 93% | [8]; at 50.0 µM 88.7% | [9]; at 100.0 µM 96% | [11]; at 33.0 µM 79% | [11]; [18] 96% | [11]; at 50.0 µM 84.5% | [11]; at 100.0 µM 96% | [16]; at 33.0 µM 91% | [16]; at 100.0 µM 96% | [12]; at 33.0 µM 94% | [12]; at 100.0 µM 97% | [13]; at 33.0 µM 95% | [13]; at 100.0 µM 96% | [14]; [18] 92% | [14]; at 50.0 µM 85.4% | [15]; at 33.0 µM 83% | [15]; at 100.0 µM 97%
